Data: PubChem BioAssay AID1159580 (chemical genetic matrix, 2015)
“And” between values parts separate entries of the source, which are not always exact repeats. Equal values may be shown once. Screen size: about 5,500 compounds; about 2,000 (36%) were called active. Not shown: some 18% with an inconclusive outcome. No stated cut-off is given here; in the data, active means normalized growth mostly below about 0.91 (no sharp cut-off); inconclusive means no clear call, values can overlap the other calls; inactive means mostly above about 0.92. This is one part of the list.

Assay: chemical genetic growth profiling, strain panel (AID 1159580);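 further: tested at 20 µM; growth read once vehicle control cultures reached saturation at 30 °C; 1 = growth at the plate median or of vehicle wells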
Conditions: growth OD
[1] = S. cerevisiae deletion strains, locus YBR229C, strain ROT2, stronger effect = lower value
[2] = S. cerevisiae deletion strains, locus YDL101C, strain DUN1, stronger effect = lower value
[3] = S. cerevisiae deletion strains, locus YDL134C, strain PPH21, stronger effect = lower value
[4] = S. cerevisiae deletion strains, locus YDR150W, strain NUM1, stronger effect = lower value
[5] = S. cerevisiae deletion strains, locus YEL061C, strain CIN8, stronger effect = lower value
[6] = S. cerevisiae deletion strains, locus YHR030C, strain SLT2, stronger effect = lower value
[7] = S. cerevisiae deletion strains, locus YJR043C, strain POL32, stronger effect = lower value
[8] = S. cerevisiae deletion strains, locus YJR075W, strain HOC1, stronger effect = lower value
[9] = S. cerevisiae deletion strains, locus YKL190W, strain CNB1, stronger effect = lower value
[10] = S. cerevisiae deletion strains, locus YLR039C, strain RIC1, stronger effect = lower value
[11] = S. cerevisiae deletion strains, locus YLR262C, strain YPT6, stronger effect = lower value
[12] = S. cerevisiae deletion strains, locus YMR263W, strain SAP30, stronger effect = lower value
[13] = S. cerevisiae deletion strains, locus YMR307W, strain GAS1, stronger effect = lower value
[14] = S. cerevisiae deletion strains, locus YNL322C, strain KRE1, stronger effect = lower value
[15] = S. cerevisiae deletion strains, locus YOL006C, strain TOP1, stronger effect = lower value
[16] = S. cerevisiae deletion strains, locus YPL055C, strain LGE1, stronger effect = lower value
[17] = S. cerevisiae strains, strain wild type, stronger effect = lower value
[18] = S. cerevisiae deletion strains, locus YAL013W, strain DEP1, stronger effect = lower value
[19] = S. cerevisiae deletion strains, locus YGR078C, strain PAC10, stronger effect = lower value
[20] = S. cerevisiae deletion strains, locus YHR087W, strain rtc3, stronger effect = lower value
[21] = S. cerevisiae deletion strains, locus YJL187C, strain SWE1, stronger effect = lower value
[22] = S. cerevisiae deletion strains, locus YLR058C, strain SHM2 (second series), stronger effect = lower value
[23] = S. cerevisiae deletion strains, locus YLR085C, strain ARP6, stronger effect = lower value
[24] = S. cerevisiae deletion strains, locus YML094W, strain GIM5, stronger effect = lower value
[25] = S. cerevisiae deletion strains, locus YMR219W, strain ESC1, stronger effect = lower value
[26] = S. cerevisiae deletion strains, locus YNL153C, strain GIM3, stronger effect = lower value
[27] = S. cerevisiae deletion strains, locus YNL298W, strain CLA4 (second series), stronger effect = lower value
[28] = S. cerevisiae deletion strains, locus YNR030W, strain Alg12, stronger effect = lower value
[29] = S. cerevisiae deletion strains, locus YPL241C, strain CIN2, stronger effect = lower value
[30] = S. cerevisiae deletion strains, locus YPR135W, strain CTF4, stronger effect = lower value

Measured: normalized growth

CCCCC1(COC(=O)CCC(=O)O)C(=O)N(c2ccccc2)N(c2ccccc2)C1=O
inactive: S. cerevisiae deletion strains, locus YBR021W, strain FUR4, stronger effect = lower value 1 | [1] 1 | S. cerevisiae deletion strains, locus YCL029C, strain bik1, stronger effect = lower value 1.02 | S. cerevisiae deletion strains, locus YDL035C, strain GPR1, stronger effect = lower value 1.01 | S. cerevisiae deletion strains, locus YDL074C, strain BRE1, stronger effect = lower value 0.993 | [2] 1 | [3] 1.01 | S. cerevisiae deletion strains, locus YDL185W, strain tfp1, stronger effect = lower value 1.01 | S. cerevisiae deletion strains, locus YDL192W, strain arf1, stronger effect = lower value 1.01 | S. cerevisiae deletion strains, locus YDR101C, strain arx1, stronger effect = lower value 1.01 | [4] 0.992 | S. cerevisiae deletion strains, locus YDR162C, strain NBP2, stronger effect = lower value 0.995 | S. cerevisiae deletion strains, locus YDR318W, strain mcm21, stronger effect = lower value 1 | S. cerevisiae deletion strains, locus YDR388W, stronger effect = lower value 1.01 | S. cerevisiae deletion strains, locus YDR502C, strain sam2, stronger effect = lower value 1.01 | [5] 1 | S. cerevisiae deletion strains, locus YER110C, stronger effect = lower value 1.02 | S. cerevisiae deletion strains, locus YER155C, strain BEM2, stronger effect = lower value 1 | S. cerevisiae deletion strains, locus YER167W, strain BCK2, stronger effect = lower value 1 | S. cerevisiae deletion strains, locus YGL078C, strain dbp3, stronger effect = lower value 0.996 | S. cerevisiae deletion strains, locus YGL086W, strain mad1, stronger effect = lower value 1 | S. cerevisiae deletion strains, locus YGL248W, strain PDE1, stronger effect = lower value 1.01 | S. cerevisiae deletion strains, locus YGR135W, strain pre9, stronger effect = lower value 1.02 | S. cerevisiae deletion strains, locus YGR252W, strain gcn5, stronger effect = lower value 1.06 | [6] 1 and 1.05 | S. cerevisiae deletion strains, locus YHR079C, strain IRE1 (second series), stronger effect = lower value 1.01 | S. cerevisiae deletion strains, locus YHR079C, strain IRE1, stronger effect = lower value 1.04 | S. cerevisiae deletion strains, locus YHR094C, strain hxt1, stronger effect = lower value 1.01 | S. cerevisiae deletion strains, locus YHR129C, strain ARP1, stronger effect = lower value 1 | S. cerevisiae deletion strains, locus YHR200W, strain rpn10, stronger effect = lower value 1.01 | S. cerevisiae deletion strains, locus YIL066C, strain RNR3, stronger effect = lower value 1.01 | S. cerevisiae deletion strains, locus YIL073C, strain SPO22, stronger effect = lower value 1.09 | S. cerevisiae deletion strains, locus YIL125W, strain kgd1, stronger effect = lower value 0.991 | S. cerevisiae deletion strains, locus YIR030C, strain dcg1, stronger effect = lower value 1.01 | S. cerevisiae deletion strains, locus YJL095W, strain BCK1, stronger effect = lower value 1.01 and 1.05 | S. cerevisiae deletion strains, locus YJL134W, strain LCB3, stronger effect = lower value 0.996 | S. cerevisiae deletion strains, locus YJL168C, strain set2, stronger effect = lower value 1 | S. cerevisiae deletion strains, locus YJL187C, strain SWE1 (second series), stronger effect = lower value 1.01 | [7] 0.989 | S. cerevisiae deletion strains, locus YJR066W, strain TOR1, stronger effect = lower value 0.967 | [8] 1.01 | S. cerevisiae deletion strains, locus YKL009W, strain mrt4, stronger effect = lower value 1.03 | S. cerevisiae deletion strains, locus YKL068W, stronger effect = lower value 1 | S. cerevisiae deletion strains, locus YKL085W, strain MDH1 (second series), stronger effect = lower value 0.972 | S. cerevisiae deletion strains, locus YKL085W, strain MDH1, stronger effect = lower value 0.972 | [9] 0.993 | S. cerevisiae deletion strains, locus YKR001C, strain vps1, stronger effect = lower value 1.01 | [10] 0.912 | S. cerevisiae deletion strains, locus YLR058C, strain SHM2, stronger effect = lower value 1 | S. cerevisiae deletion strains, locus YLR102C, strain apc9, stronger effect = lower value 1 | S. cerevisiae deletion strains, locus YLR113W, strain HOG1, stronger effect = lower value 0.952 | [11] 0.913 | S. cerevisiae deletion strains, locus YLR268W, strain sec22, stronger effect = lower value 1.02 | S. cerevisiae deletion strains, locus YLR330W, strain CHS5, stronger effect = lower value 0.993 | S. cerevisiae deletion strains, locus YLR342W, strain FKS1 (second series), stronger effect = lower value 0.993 | S. cerevisiae deletion strains, locus YLR371W, strain rom2, stronger effect = lower value 1.01 | S. cerevisiae deletion strains, locus YLR418C, strain cdc73, stronger effect = lower value 1.03 | S. cerevisiae deletion strains, locus YML016C, strain PPZ1, stronger effect = lower value 1 | S. cerevisiae deletion strains, locus YML032C, strain rad52, stronger effect = lower value 1 | S. cerevisiae deletion strains, locus YML124C, strain tub3, stronger effect = lower value 1.01 | S. cerevisiae deletion strains, locus YMR078C, strain ctf18, stronger effect = lower value 1 | S. cerevisiae deletion strains, locus YMR223W, strain ubp8, stronger effect = lower value 1.01 | [12] 0.998 | [13] 1.05 | S. cerevisiae deletion strains, locus YNL067W, strain RPL9B, stronger effect = lower value 0.998 | S. cerevisiae deletion strains, locus YNL128W, strain TEP1, stronger effect = lower value 1.02 | S. cerevisiae deletion strains, locus YNL183C, strain NPR1, stronger effect = lower value 0.945 | S. cerevisiae deletion strains, locus YNL233W, strain BNI4, stronger effect = lower value 1 | S. cerevisiae deletion strains, locus YNL250W, strain rad50, stronger effect = lower value 1 | S. cerevisiae deletion strains, locus YNL271C, strain bni1, stronger effect = lower value 1.01 | S. cerevisiae deletion strains, locus YNL298W, strain CLA4, stronger effect = lower value 1.01 | S. cerevisiae deletion strains, locus YNL307C, strain MCK1, stronger effect = lower value 1.02 | [14] 0.997 | S. cerevisiae deletion strains, locus YNR052C, strain pop2, stronger effect = lower value 1.01 | [15] 0.991 | S. cerevisiae deletion strains, locus YOL012C, strain htz1 1.51 | S. cerevisiae deletion strains, locus YOL147C, strain pex11, stronger effect = lower value 1.01 | S. cerevisiae deletion strains, locus YOR061W, strain CKA2, stronger effect = lower value 1 | S. cerevisiae deletion strains, locus YOR069W, strain VPS5, stronger effect = lower value 1 | S. cerevisiae deletion strains, locus YOR136W, strain idh2, stronger effect = lower value 1.02 | S. cerevisiae deletion strains, locus YOR144C, strain elg1, stronger effect = lower value 1.01 | S. cerevisiae deletion strains, locus YOR184W, strain ser1, stronger effect = lower value 1.02 | S. cerevisiae deletion strains, locus YOR231W, strain MKK1, stronger effect = lower value 1.02 | S. cerevisiae deletion strains, locus YOR316C, strain cot1, stronger effect = lower value 1.02 | [16] 0.989 | S. cerevisiae deletion strains, locus YPL256C, strain CLN2, stronger effect = lower value 1.02 | S. cerevisiae deletion strains, locus YPR119W, strain clb2, stronger effect = lower value 1.01 | S. cerevisiae deletion strains, locus YPR141C, strain kar3, stronger effect = lower value 1 | S. cerevisiae deletion strains, locus YPR163C, strain tif3, stronger effect = lower value 1.02 | S. cerevisiae deletion strains, locus YPR167C, strain met16, stronger effect = lower value 1.01 | S. cerevisiae deletion strains, strain wtn01, stronger effect = lower value 1.02 | [17] 0.995

CCSc1sc(C(=O)OC)c(-c2ccc(Cl)cc2)c1C#N
inactive: [18] 1.01 | [1] 0.985 | [2] 1.02 | [3] 0.964 | [4] 1.06 | [5] 0.917 | [19] 0.995 | S. cerevisiae deletion strains, locus YGR229C, strain SMI1, stronger effect = lower value 0.989 | [6] 0.989 | [20] 1 | [21] 0.983 | [7] 1.05 | [8] 0.968 | [9] 0.99 | [10] 1.01 | [22] 0.986 | [23] 0.817 | [11] 0.999 | [24] 0.946 | [25] 0.992 | [12] 1.07 | [13] 0.972 | [26] 0.994 | [27] 0.94 | [14] 0.99 | [28] 0.954 | [16] 1.08 | [29] 0.96 | [30] 1.01

COC(=O)c1ccc(-c2ccc(Cl)cc2)s1
inactive: [2] 0.906 | [4] 0.893 | [21] 0.961 | [7] 0.927 | [24] 0.871 | [12] 0.893 | [16] 1.08 | [17] 0.928
active: [18] 0.898 | [1] 0.901 | S. cerevisiae deletion strains, locus YCL061C, strain MRC1, stronger effect = lower value 0.858 | [5] 0.87 | [19] 0.914 | [6] 0.587 | [20] 0.909 | [8] 0.88 | [9] 0.913 | [10] 0.497 | [22] 0.907 | [23] 0.577 | [11] 0.435 | [25] 0.908 | [13] 0.629 | [26] 0.872 | [27] 0.79 | [14] 0.92 | [28] 0.869 | [15] 0.637 | [29] 0.83 | [30] 0.597
